Several values for one entry are separate records, joined by “and”; a condition that tells them apart may be missing. Equal entries are not always repeated. The source holds several records for some structures; these can differ, active in one and inactive in another. Activity calls are given as the source filed them. Unless noted, calls follow the shape of the dose curve; as a rule, active = well fitted curve in the direction sought with a large enough effect in the repeat runs; inconclusive = weak or mixed curves; inactive = no such curve, though single readings can be large; an effect the other way counts as inactive or inconclusive.

Experiment [1] is described as follows: qHTS assay to identify small molecule antagonists of the thyroid receptor (TR) signaling pathway - cell viability counter screen (AID 743064). Also: nearly all actives have a fitted effect of over 50% in size. An outline of the steps:
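GH3.TRE-Luc cells, 4 h pre-plating; cpd + T3 1 nM final; 37 °C 23.5 h; CellTiter-Fluor 30 min; fluorescence read.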
For orientation: In qHTS, concentration-response curves come from the screen itself.

Experiment [2] deals with thyroid hormone receptor (rat, GH3 cells). Briefly: qHTS assay to identify small molecule agonists of the thyroid receptor (TR) signaling pathway (AID 743066; calls by dose curve).
The target in experiment [3] is Estrogen receptor (Homo sapiens) (UniProt P03372). The experiment is described as follows: qHTS assay to identify small molecule antagonists of the estrogen receptor alpha (ER-alpha) signaling pathway (AID 743069; active = well fitted curve in the direction sought with a large enough effect in the signal ratio in the repeat runs, not every such curve was filed as active; inconclusive = weak or mixed curves, or effect the other way; inactive = no such curve, though single readings can be large or run the other way; the % refers to the signal ratio; also: potency is read from the fitted curve at half-maximal effect). The procedure, abridged: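 HEK293 cells stably carrying an ER-alpha-UAS-bla beta-lactamase reporter were pre-cultured overnight in 2% charcoal-stripped FBS medium. Test compounds in DMSO were added together with 17beta-estradiol for 18 hr at 37C. Read-out was fluorescence after 2 hr with LiveBLAzer B/G FRET substrate at room temperature.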

Experiment [4] can be described thus: qHTS assay to identify small molecule antagonists of the estrogen receptor alpha (ER-alpha) signaling pathway - cell viability counter screen (AID 743074; calls by dose curve; also: nearly all actives have a fitted effect of over 45% in size).
The target in experiment [5] is Estrogen receptor (Homo sapiens) (UniProt P03372). The experiment is described as follows: qHTS assay to identify small molecule agonists of the estrogen receptor alpha (ER-alpha) signaling pathway (AID 743075; calls by dose curve).
Experiment [6] shares this target. Briefly: qHTS assay to identify small molecule agonists of the estrogen receptor alpha (ER-alpha) signaling pathway using the BG1 cell line (AID 743079). Also: nearly all actives have a fitted effect of over 20% in size. Also: potency is read from the fitted curve at half-maximal effect.
Experiment [7] in a line: qHTS assay to identify small molecule antagonists of the estrogen receptor alpha (ER-alpha) signaling pathway using the BG1 cell line (AID 743080; calls by dose curve;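 also: BG1 cells stimulated with 17beta-estradiol alongside compound; nearly all actives have a fitted effect of over 25% in size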; also: potency is read from the fitted curve at half-maximal effect). An outline of the steps:
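Luciferase inhibition measured with ONE-Glo after 30 min at RT in BG1Luc4E2 cells given test compounds and 17beta-estradiol for 21.5 h at 37 C; CellTiter-Fluor viability read in the same wells beforehand.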

Experiment [8] in a line: qHTS assay to identify small molecule antagonists of the estrogen receptor alpha (ER-alpha) signaling pathway using the BG1 cell line - cell viability counter screen (AID 743081).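 Also: compound given together with 17beta-estradiol as the ER stimulus; series mostly up to about 70 µM; nearly all actives have a fitted effect of over 45% in size.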
The target in another experiment is Aromatase (Homo sapiens) (UniProt P11511). Briefly: qHTS assay to identify aromatase inhibitors (AID 743083). Also: nearly all actives have a fitted effect of over 55% in size. Also: potency is read from the fitted curve at half-maximal effect.
The nature of experiment [9]: qHTS assay to identify small molecule antagonists of the thyroid receptor (TR) signaling pathway (AID 743065). Also: series mostly up to about 70 µM; nearly all actives have a fitted effect of over 55% in size. The procedure, abridged:
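GH3.TRE-Luc rat pituitary cells carrying two TR response elements driving luciferase were plated for 4 h, given compound plus 1 nM T3 (final), and incubated 23.5 h at 37 C. ONE-Glo luminescence measured reporter inhibition; CellTiter-Fluor fluorescence tracked cytotoxicity.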
% is scaled to controls: 0 for no effect and ±100 for the full control effect.

Sequence of Aromatase (Homo sapiens) (P11511 whole entry, looked up): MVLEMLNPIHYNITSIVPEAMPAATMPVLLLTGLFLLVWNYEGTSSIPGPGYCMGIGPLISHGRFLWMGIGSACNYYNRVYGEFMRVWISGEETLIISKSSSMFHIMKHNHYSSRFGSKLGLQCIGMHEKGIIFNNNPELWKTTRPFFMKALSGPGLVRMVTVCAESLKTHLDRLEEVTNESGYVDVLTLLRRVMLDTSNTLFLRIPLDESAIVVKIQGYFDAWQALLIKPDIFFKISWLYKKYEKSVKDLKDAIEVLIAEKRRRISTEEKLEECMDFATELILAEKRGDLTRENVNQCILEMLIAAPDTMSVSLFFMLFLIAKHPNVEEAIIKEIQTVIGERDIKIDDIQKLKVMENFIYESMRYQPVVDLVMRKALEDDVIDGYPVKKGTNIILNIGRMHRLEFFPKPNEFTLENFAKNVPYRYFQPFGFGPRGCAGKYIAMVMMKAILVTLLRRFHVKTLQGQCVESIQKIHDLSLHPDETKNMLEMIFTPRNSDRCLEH
Sequence of Estrogen receptor (Homo sapiens) (P03372 whole entry, looked up): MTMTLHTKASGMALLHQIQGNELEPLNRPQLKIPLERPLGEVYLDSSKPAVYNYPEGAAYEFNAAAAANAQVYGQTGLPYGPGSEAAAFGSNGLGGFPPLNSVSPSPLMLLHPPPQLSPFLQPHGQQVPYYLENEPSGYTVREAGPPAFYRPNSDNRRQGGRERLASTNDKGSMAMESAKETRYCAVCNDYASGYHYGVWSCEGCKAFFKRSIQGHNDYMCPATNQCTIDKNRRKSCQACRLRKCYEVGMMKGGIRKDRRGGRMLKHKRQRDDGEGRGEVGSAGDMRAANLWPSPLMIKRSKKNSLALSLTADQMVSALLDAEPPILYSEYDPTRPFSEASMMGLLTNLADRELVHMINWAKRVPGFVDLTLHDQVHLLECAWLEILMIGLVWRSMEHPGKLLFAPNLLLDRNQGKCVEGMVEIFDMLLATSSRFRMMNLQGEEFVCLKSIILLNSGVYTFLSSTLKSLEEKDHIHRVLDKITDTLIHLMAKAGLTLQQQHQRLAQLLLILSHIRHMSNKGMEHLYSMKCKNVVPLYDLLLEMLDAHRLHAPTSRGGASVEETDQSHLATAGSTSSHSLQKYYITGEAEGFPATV

Take `Cc1ccc(N)cc1N`: the Potency entry in [1], in experiment [3], in experiment [4], in [5], in experiment [6] and in experiment [7] was “inactive” in each case. Further, the Potency result with Aromatase (Homo sapiens) was “inactive”. Further, the outcome in [2] and in experiment [8] was inactive.
As to `CCCN(CCC)c1c([N+](=O)[O-])cc(C(F)(F)F)cc1[N+](=O)[O-]`, the molecule was called inactive in experiment [2] and in [8]. For the same molecule, the Potency result (in experiment [3]; in experiment [4]; in [5]; in experiment [6]; in experiment [7]; in the experiment with Aromatase (Homo sapiens)) was “inactive” throughout.
Turning to `CCCC1COC(Cn2cncn2)(c2ccc(Cl)cc2Cl)O1` (stereo unspecified), the Potency entry in experiment [1], in experiment [3], in experiment [4] and in experiment [5] was “inactive” in each case. Also, the result in experiment [2] and in experiment [8] was inactive. In addition, the Potency in experiment [7] was 27.8 µM (active) and 68.6 µM (active); with Aromatase (Homo sapiens), 31.2 µM (active) and 24.3 µM (active).
As to `COC(=O)NC(=S)Nc1ccccc1NC(=S)NC(=O)OC`, the Potency entry (in [1]; in experiment [3]; in experiment [5]; in experiment [6]; in experiment [7]; with Aromatase (Homo sapiens)) was “inactive” throughout. Moreover, the call in experiment [2] and in experiment [8] was inactive.
As for `OC(O)C(Cl)(Cl)Cl`, the Potency entry (in [1]; in experiment [4]; in the experiment with Aromatase (Homo sapiens)) was “inactive” in each case. For the same molecule, the call in experiment [2] and in experiment [8] was inactive.
Turning to `O=NN1CCCCCCC1`, the Potency entry (in [1]; in experiment [3]; in experiment [4]; in [5]; in [7]; in the experiment with Aromatase (Homo sapiens)) was “inactive” throughout. Also, the result in experiment [2] and in experiment [8] was inactive.
For the molecule `NCC(O)c1ccc(O)cc1` (stereo unspecified), the Potency result (in experiment [1]; in experiment [4]; in the experiment with Aromatase (Homo sapiens)) was “inactive” in each case. Besides, the outcome in [2] and in [8] was inactive.
On to `CCNc1nc(NC(C)(C)C)nc(SC)n1`, for which the Potency entry in [1], in experiment [3], in experiment [4], in experiment [5], in [6] and in experiment [7] was “inactive” in each case. Moreover, the Potency result with Aromatase (Homo sapiens) was “inactive”. Also, the result in experiment [2] and in [8] was inactive.
In the case of `CC(C)NC(=O)N1CC(=O)N(c2cc(Cl)cc(Cl)c2)C1=O`, the Potency entry in [9], in [3], in [4], in [5], in experiment [6] and in [7] was “inactive” in each case. Moreover, in the experiment with Aromatase (Homo sapiens), the Potency entry is “inactive”. The call in [2] and in [8] was inactive.
On to `C[C@]12CC[C@H]3[C@@H](CC[C@@]45O[C@@H]4C(O)=C(C#N)C[C@]35C)[C@@H]1CC[C@@H]2O`, for which the Potency entry (in experiment [4]; in the experiment with Aromatase (Homo sapiens)) was “inactive” throughout. In addition, the outcome in experiment [8] was inactive.
As to `CCC12COCN1COC2`, the Potency entry in experiment [1], in [3], in experiment [4], in experiment [5], in experiment [6] and in experiment [7] was “inactive” each time. Also, the Potency entry with Aromatase (Homo sapiens) is “inactive”. The call in experiment [2] and in [8] was inactive.
As to `CC1OC(C)OC(C)O1` (stereo unspecified), the Potency entry (in experiment [4]; with Aromatase (Homo sapiens)) was “inactive” each time. Also, the molecule was called inactive in experiment [8].
In the case of `CCC[N+](=O)[O-]`, the Potency entry (in experiment [1]; in [4]; with Aromatase (Homo sapiens)) was “inactive” in each case. The outcome in experiment [2] and in experiment [8] was inactive.
In the case of `C#CC(C)(C)NC(=O)c1cc(Cl)cc(Cl)c1`, the Potency result (in experiment [1]; in experiment [4]; with Aromatase (Homo sapiens)) was “inactive” in each case. For the same molecule, the call in experiment [2] and in [8] was inactive.
Take `Nc1ccc(Br)cc1`: the Potency entry (in experiment [1]; in experiment [4]; in [5]; in [6]; in experiment [7]; in the experiment with Aromatase (Homo sapiens)) was “inactive” throughout. The outcome in [2] and in [8] was inactive. For the same molecule, in experiment [3], the Potency was 3.47 µM [inconclusive] (active).
In the case of `CCCCOC(=O)c1ccccc1C(=O)OCCCC`, the Potency entry (in experiment [1]; in [3]; in experiment [4]; in experiment [5]; in experiment [7]; with Aromatase (Homo sapiens)) was “inactive” in each case. Also, the result in experiment [2] and in [8] was inactive. For the same molecule, the Potency in [6] is 77 µM (active) and inactive.
For `[N-]=[N+]=[N-]`, the Potency entry (in [1]; in experiment [3]; in experiment [4]; in experiment [5]; in experiment [6]; with Aromatase (Homo sapiens)) was “inactive” in each case. Moreover, the result in experiment [2] and in [8] was inactive. Besides, in [7], the Potency entry was “inactive and 68.6 µM (active)”.
For `COC(=O)c1ccccc1C(=O)OC`, the Potency result in [1], in experiment [3], in experiment [4], in experiment [5], in experiment [6] and in experiment [7] was “inactive” in each case. Also, the Potency entry in the experiment with Aromatase (Homo sapiens) is “inactive”. The outcome in experiment [2] and in [8] was inactive.
As for `CC(C)N1C(=O)c2ccccc2NS1(=O)=O`, the Potency entry in experiment [1], in experiment [3], in experiment [4], in experiment [5], in experiment [6] and in experiment [7] was “inactive” throughout. For the same molecule, the Potency entry with Aromatase (Homo sapiens) was “inactive”. Moreover, the molecule was called inactive in experiment [2] and in [8].
For the molecule `CON(C)C(=O)Nc1ccc(Cl)c(Cl)c1`, the Potency result (in experiment [1]; in experiment [3]; in experiment [4]; in experiment [5]; in experiment [6]; in the experiment with Aromatase (Homo sapiens)) was “inactive” throughout. Moreover, the outcome in experiment [2] and in [8] was inactive.
Take `CC(C)C1(C)N=C(c2nc3ccccc3cc2C(=O)O)NC1=O` (stereo unspecified): the Potency entry in experiment [1], in [3], in experiment [4], in experiment [5], in [6] and in experiment [7] was “inactive” throughout. Also, the Potency result with Aromatase (Homo sapiens) is “inactive”. For the same molecule, the result in experiment [2] and in [8] was inactive.
In the case of `C=CCO`, the Potency result (in experiment [1]; in experiment [4]; with Aromatase (Homo sapiens)) was “inactive” throughout. Besides, in [8], the call was inactive.
Consider `C=C(C)CCl`, for which the activity change, negative = cytotoxic in experiment [1] was -10.5% [at 8.44 µM] (inactive). Also, the outcome in [2] and in experiment [8] was inactive. For the same molecule, the Potency result (in [3]; in experiment [4]; in experiment [5]; in [6]; in [7]; with Aromatase (Homo sapiens)) was “inactive” in each case.
As to `O=[N+]([O-])c1ccc(Oc2ccc(Cl)cc2Cl)cc1`, the Potency entry (in [1]; in experiment [4]; with Aromatase (Homo sapiens)) was “inactive” throughout. The result in experiment [2] and in experiment [8] was inactive.
In the case of `CCc1cccc(C)c1N(C(=O)CCl)C(C)COC` (stereo unspecified), the Potency entry in experiment [1] and in [4] was “inactive” each time. For the same molecule, the result in [8] was inactive.
Take `Nc1ccc(Oc2ccc(N)cc2)cc1`: the Potency entry in experiment [1] and in experiment [4] was “inactive” each time. The result in experiment [8] was inactive. For the same molecule, the Potency with Aromatase (Homo sapiens) is 54.5 µM (active).
Turning to `CN=C=S`, the result in [2] and in experiment [8] was inactive. Further, the Potency entry (in experiment [3]; in [4]; in experiment [5]; in experiment [6]; in [7]; with Aromatase (Homo sapiens)) was “inactive” throughout.
As for `CCOP(=S)(OCC)SCCSCC`, the Potency result (in experiment [1]; in [4]; in the experiment with Aromatase (Homo sapiens)) was “inactive” each time. The molecule was classed as inactive in [2] and in [8].
Regarding `CC(C)(C)OOC(C)(C)C`, the call in [2] and in experiment [8] was inactive. Further, the Potency entry (in experiment [3]; in experiment [4]; in experiment [5]; in [6]; in [7]; with Aromatase (Homo sapiens)) was “inactive” each time.
Turning to `[O-][Cl+2]([O-])O`, the Potency result in [1], in experiment [3], in experiment [4], in [5], in experiment [6] and in experiment [7] was “inactive” throughout. Besides, the Potency result with Aromatase (Homo sapiens) was “inactive”. Further, the call in experiment [8] was inactive.
With `Cc1cccc([N+](=O)[O-])c1`, the Potency result in [1], in experiment [3], in experiment [4], in experiment [6] and in experiment [7] was “inactive” in each case. Besides, the molecule was classed as inactive in experiment [8].

Values taken from PubChem BioAssay (Tox21).
